# In PubChem BioAssay (EPA / NIEHS):
# Inconclusive results are not listed. Where a structure was tested more than once in an assay, its records may differ in their call. Calls of active or inactive are those of the source. The calls were made as follows: active = hit-call score of the fitted dose curve at least 0.9, where 1 is the maximum; inconclusive = response in the unintended direction; inactive = score below 0.9.
# Tested on: not listed separately
# Test: ACEA_AR_antagonist_AUC_viability: ACEA Biosciences xCELLigence Real-Time Cell Analysis on Androgen Receptor Antagonism for Viability (AID 2283776);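 also: 22Rv1 human prostate cancer cells growing on impedance electrode plates; area under impedance growth curve at 80 h after dosing as viability; hits lower the growth signal relative to DMSO meaning cytotoxicity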
# Summary of the method: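 Real-time electrical impedance tracks 22Rv1 proliferation after continuous compound exposure (top 100 uM final, 1:4 steps, 8 concentrations). The 80 h area-under-curve serves as the cytotoxicity readout relative to DMSO.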
Structure (SMILES),AC50,outcome
Cc1occc1C(=O)Nc1ccc(C(=O)N2CCC(F)(F)/C(=C\C(=O)N3CCC(N4CCCCC4)CC3)c3ccccc32)cc1,41.1 µM (active),
C[C@]12CC[C@@H]3c4ccc(O)cc4CC[C@H]3[C@@H]1CC[C@H]2O,84.1 µM (active),
O=c1ccc2ccccc2o1,,inactive
CC(C)(C)c1csc(-c2cc3cc(OCc4ccccc4CC(=O)O)ccc3o2)n1,23.7 µM (active),
Cc1oc2c(NC(=O)c3c(Cl)cccc3Cl)cccc2c1C(C)(C)O,20.3 µM (active),
CC(C)(C)c1cc(/C=C2\SC(N)=NC2=O)cc(C(C)(C)C)c1O,15.2 µM (active),
Cc1c2ccccc2c(C)c2c1ccc1ccccc12,41.1 µM (active),
C[C@]12CC[C@@H]3c4ccc(O)cc4CC[C@H]3[C@@H]1CCC2=O,71.6 µM (active),inactive
O=c1[nH]sc2ccccc12,7.87 µM (active),
CN(C[C@@H](CC[N+]12CCC(C3CCCCC3)(CC1)CC2)c1ccc(Cl)c(Cl)c1)C(=O)c1cc(C(F)(F)F)cc(C(F)(F)F)c1,5.8 µM (active),
NC(=O)c1nc(-c2cccc(-c3cc(F)ccc3OCC(F)(F)C(F)(F)F)c2)n[nH]1,19.3 µM (active),
Oc1ccccc1,,inactive
Cc1cc(F)ccc1-c1cc(N2CC[C@@H](O)[C@H]2CO)ncc1N(C)C(=O)C(C)(C)c1cc(C(F)(F)F)cc(C(F)(F)F)c1,10.1 µM (active),
CCCCCCCCCCCCO,,inactive
OC12N=C(c3ccccc3)SC1Cc1cc(Cl)ccc12 (stereo unspecified),76.2 µM (active),
O=C(O)Cn1c(=O)n(Cc2ccc(Br)cc2F)c(=O)c2ccc(Cl)cc21,,inactive
CC/C(=C(/CC)c1ccc(O)cc1)c1ccc(O)cc1,18 µM (active),
Clc1ccccc1C(c1ccccc1)(c1ccccc1)n1ccnc1,14.7 µM (active),
CCCCCCCCOc1ccc(C(=O)c2ccccc2)c(O)c1,13.7 µM (active),
O=C1c2ccccc2C(=O)N1CCc1noc(-c2ccc(CN3CCCCCC3)s2)n1,6.41 µM (active),
CCCCOC(=O)c1ccc(O)cc1,56.7 µM (active),

# Tested on: frog Estrogen Receptor (ESR1), gene 398734
# Test: ATG_frER1_XSP1: Attagene TRANS-FACTORIAL Multi-Species (XSP1) HepG2 Assay for frog Estrogen Receptor (ESR1) (AID 2283777)
# Summary of the method: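 HepG2 cells transiently transfected with frog ER–GAL4 chimera and GAL4-UAS reporter, with 3 nM 6-alpha-fluorotestosterone present; 24 h dosing, reporter mRNA quantified by RT-PCR and capillary electrophoresis, gain of signal versus DMSO.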
Structure (SMILES),outcome,AC50
CC(C)(c1cc(Br)c(O)c(Br)c1)c1cc(Br)c(O)c(Br)c1,inactive,
Cc1c2ccccc2c(C)c2c1ccc1ccccc12,,5910 nM (active)
C[C@]12CC[C@@H]3c4ccc(O)cc4CC[C@H]3[C@@H]1CCC2=O,,3.11 nM (active)
CC/C(=C(/CC)c1ccc(O)cc1)c1ccc(O)cc1,,0.0517 nM (active)
